According to PubChem BioAssay (NCI):
The panel holds about 83,000 compounds, 20% with a hit somewhere; the sample as a whole holds those more often.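 Treatment: one concentration, 48 hours, 96-well format. Scoring: percent growth, with anything below 10 considered active.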 Calls of active or inactive are those of the source.

Columns and labels:
Experiment in all cases: NCI-60 one-dose screen, 48 h (100 = growth as untreated, 0 = no growth, -100 = all killed)
Conditions in all cases: 10 µM unless noted
DU-145 prostate = test system: DU-145 prostate
K-562 leukemia = test system: K-562 leukemia
MALME-3M melanoma = test system: MALME-3M melanoma
MDA-MB-231 breast = test system: MDA-MB-231 breast
RXF 393 renal = test system: RXF 393 renal
SF-268 CNS = test system: SF-268 CNS
SF-295 CNS = test system: SF-295 CNS
SF-539 CNS = test system: SF-539 CNS
UACC-257 melanoma = test system: UACC-257 melanoma
M14 melanoma = test system: M14 melanoma
HCT-15 colon = test system: HCT-15 colon
HT29 colon = test system: HT29 colon
SNB-75 CNS = test system: SNB-75 CNS
SNB-19 CNS = test system: SNB-19 CNS
U251 CNS = test system: U251 CNS
SK-MEL-5 melanoma = test system: SK-MEL-5 melanoma
UACC-62 melanoma = test system: UACC-62 melanoma
LOX IMVI melanoma = test system: LOX IMVI melanoma
SK-MEL-28 melanoma = test system: SK-MEL-28 melanoma
PC-3 prostate = test system: PC-3 prostate

Measured: growth

CCCCCCCOc1c(OC)cc(C2CC(=O)Nc3c2c(C)nn3-c2nc3ccccc3[nH]2)cc1OC (stereo not given)
active: MALME-3M melanoma -51.5% | MDA-MB-231 breast -66.3% | RXF 393 renal -40.1% | SF-268 CNS -9.44% | SF-295 CNS -57.4% | SF-539 CNS -88.5% | M14 melanoma 4.61% | HCT-15 colon 0.5% | HT29 colon -2.41% | SNB-75 CNS -31.5% | U251 CNS -58.2% | SK-MEL-5 melanoma -83.7% | UACC-62 melanoma -49.2% | LOX IMVI melanoma -89.2% | SK-MEL-28 melanoma -9.72%
inactive: DU-145 prostate 29.6% | K-562 leukemia 21% | UACC-257 melanoma 10.1% | SNB-19 CNS 16.1%

O=[N+]([O-])c1ccc(-c2cc(-c3ccc(Nc4nc(Nc5ccc(Cl)cc5)nc(Nc5ccc(Cl)cc5)n4)cc3)no2)cc1
inactive: DU-145 prostate 87.7% | K-562 leukemia 65.6% | MALME-3M melanoma 96.3% | MDA-MB-231 breast 73.5% | RXF 393 renal 71.7% | SF-268 CNS 96.1% | SF-295 CNS 563% | SF-539 CNS 95.4% | UACC-257 melanoma 105% | M14 melanoma 102% | HCT-15 colon 89.9% | HT29 colon 16.5% | SNB-75 CNS 16.9% | SNB-19 CNS 98.2% | U251 CNS 91.9% | SK-MEL-5 melanoma 79.5% | UACC-62 melanoma 95.7% | LOX IMVI melanoma 84.4% | SK-MEL-28 melanoma 40.5%

O=C(Nc1ccccc1)Nc1cccc(Oc2nnc(Cl)c3ccccc23)c1
inactive: DU-145 prostate 39% | K-562 leukemia 51.6% | MDA-MB-231 breast 32.1% | SF-268 CNS 25.9% | SF-295 CNS 31.2% | UACC-257 melanoma 22% | M14 melanoma 46.3% | HCT-15 colon 36.4% | HT29 colon 23.8% | PC-3 prostate 25.9% | SK-MEL-5 melanoma 32.9% | UACC-62 melanoma 41.3% | LOX IMVI melanoma 32.1% | SK-MEL-28 melanoma 44.2%
active: MALME-3M melanoma -29.6% | RXF 393 renal -3.63% | SF-539 CNS -22% | SNB-75 CNS -42% | U251 CNS 4.84%

CC(=O)c1ccc(NCC(=O)Nc2ccccn2)cc1
inactive: DU-145 prostate 107% | K-562 leukemia 95.6% | MALME-3M melanoma 97.6% | MDA-MB-231 breast 94.1% | RXF 393 renal 117% | SF-268 CNS 97.1% | SF-295 CNS 109% | SF-539 CNS 106% | UACC-257 melanoma 106% | M14 melanoma 106% | HCT-15 colon 109% | SNB-75 CNS 92.7% | U251 CNS 102% | PC-3 prostate 96.4% | SK-MEL-5 melanoma 99.9% | UACC-62 melanoma 97% | LOX IMVI melanoma 101% | SK-MEL-28 melanoma 115%

Cc1ccc2nc3ccccc3c(NCc3ccccc3)c2c1
active: RXF 393 renal 1.32% | LOX IMVI melanoma 9.08%
inactive: DU-145 prostate 35.8% | K-562 leukemia 10.9% | MALME-3M melanoma 55.2% | MDA-MB-231 breast 35.8% | SF-268 CNS 69% | SF-295 CNS 28.1% | SF-539 CNS 23.2% | UACC-257 melanoma 56.6% | M14 melanoma 45.6% | HCT-15 colon 18% | SNB-75 CNS 65% | SNB-19 CNS 31.8% | U251 CNS 37% | PC-3 prostate 29.7% | SK-MEL-5 melanoma 58.8% | UACC-62 melanoma 56.4% | SK-MEL-28 melanoma 78%

CC(=O)N1C(=S)NC(=O)C1Cn1c(-c2ccccc2)nc2ccccc21 (stereo not given)
inactive: DU-145 prostate 110% | K-562 leukemia 101% | MALME-3M melanoma 101% | MDA-MB-231 breast 90.4% | RXF 393 renal 96.5% | SF-268 CNS 99.2% | SF-295 CNS 105% | SF-539 CNS 97.1% | UACC-257 melanoma 107% | M14 melanoma 103% | HCT-15 colon 98.3% | SNB-75 CNS 76.2% | SNB-19 CNS 93.3% | U251 CNS 101% | PC-3 prostate 97.8% | SK-MEL-5 melanoma 99.1% | UACC-62 melanoma 91.5% | LOX IMVI melanoma 95.8% | SK-MEL-28 melanoma 106%

Cc1c2c(c(C)c3c1oc1cc(O)ccc13)C(=O)N(CCN1CCCCC1)C2=O
active: K-562 leukemia 3.97%
inactive: DU-145 prostate 68.4% | MALME-3M melanoma 100% | MDA-MB-231 breast 83% | RXF 393 renal 87.1% | SF-268 CNS 73.4% | SF-295 CNS 102% | SF-539 CNS 91.6% | UACC-257 melanoma 110% | M14 melanoma 91.7% | HCT-15 colon 95.4% | SNB-75 CNS 87.3% | SNB-19 CNS 88.9% | U251 CNS 86.4% | PC-3 prostate 83.8% | SK-MEL-5 melanoma 96% | UACC-62 melanoma 99.2% | LOX IMVI melanoma 95.4% | SK-MEL-28 melanoma 106%

Cc1occc1-c1n[nH]c(=S)n1N1C(=O)CSC1=S
inactive: DU-145 prostate 108% | K-562 leukemia 103% | MALME-3M melanoma 98% | MDA-MB-231 breast 101% | RXF 393 renal 112% | SF-268 CNS 97% | SF-295 CNS 101% | SF-539 CNS 98.5% | UACC-257 melanoma 109% | M14 melanoma 102% | HCT-15 colon 101% | SNB-75 CNS 80.9% | SNB-19 CNS 97% | U251 CNS 100% | PC-3 prostate 97.2% | SK-MEL-5 melanoma 101% | UACC-62 melanoma 91.4% | LOX IMVI melanoma 94.1%

COc1ccc(NC(=O)CSc2nc(C)c(C(C)=O)n2-c2ccc(Cl)cc2)cc1
inactive: DU-145 prostate 116% | K-562 leukemia 109% | MALME-3M melanoma 96% | MDA-MB-231 breast 59.7% | RXF 393 renal 94.5% | SF-268 CNS 102% | SF-295 CNS 93.3% | SF-539 CNS 96.2% | UACC-257 melanoma 101% | M14 melanoma 97% | HCT-15 colon 78.4% | SNB-75 CNS 84.7% | SNB-19 CNS 90.9% | U251 CNS 105% | PC-3 prostate 96.3% | SK-MEL-5 melanoma 93.7% | UACC-62 melanoma 70.2% | LOX IMVI melanoma 91% | SK-MEL-28 melanoma 91.7%

O=[N+]([O-])c1ccc(N2c3ccncc3Sc3ccncc32)cc1
inactive: DU-145 prostate 117% | K-562 leukemia 83% | MALME-3M melanoma 122% | MDA-MB-231 breast 77.1% | RXF 393 renal 83.6% | SF-268 CNS 129% | SF-295 CNS 103% | SF-539 CNS 99.3% | UACC-257 melanoma 113% | M14 melanoma 106% | HCT-15 colon 96.5% | SNB-75 CNS 98.9% | SNB-19 CNS 107% | U251 CNS 93.4% | PC-3 prostate 88.1% | SK-MEL-5 melanoma 112% | UACC-62 melanoma 93.2% | LOX IMVI melanoma 81.7% | SK-MEL-28 melanoma 115%

N#Cc1nc2c(S(=O)(=O)c3ccc(Cl)cc3)c(N)n(Nc3cccc(Cl)c3)c2nc1C#N
active: PC-3 prostate -56.8%
inactive: DU-145 prostate 16.2% | K-562 leukemia 25.9% | MALME-3M melanoma 25.3% | MDA-MB-231 breast 58.8% | RXF 393 renal 46.3% | SF-268 CNS 53.8% | SF-295 CNS 48.9% | SF-539 CNS 38.9% | UACC-257 melanoma 47.9% | M14 melanoma 79% | HCT-15 colon 91.2% | SNB-75 CNS 55.9% | SNB-19 CNS 64.6% | U251 CNS 40% | SK-MEL-5 melanoma 42.8% | UACC-62 melanoma 49.2% | LOX IMVI melanoma 61.3% | SK-MEL-28 melanoma 26.1%

CC(C)CCC[C@@H](C)[C@H]1CC[C@H]2[C@@H](Nc3ccc(O)cc3)CCC[C@]12C
inactive: DU-145 prostate 96.5% | K-562 leukemia 105% | MALME-3M melanoma 133% | MDA-MB-231 breast 109% | RXF 393 renal 70.6% | SF-268 CNS 80.2% | SF-295 CNS 98.5% | SF-539 CNS 17.5% | UACC-257 melanoma 42.2% | M14 melanoma 102% | HCT-15 colon 70.8% | SNB-75 CNS 75.8% | SNB-19 CNS 111% | U251 CNS 91.8% | SK-MEL-5 melanoma 97.9% | UACC-62 melanoma 76.5% | LOX IMVI melanoma 34.7% | SK-MEL-28 melanoma 97.9%

Cc1ccc(-n2c(-c3ccccc3)c(-c3ccccc3)c3c(SCC(=O)n4[nH]c(N)cc4=O)ncnc32)cc1
inactive: DU-145 prostate 108% | K-562 leukemia 77.1% | MALME-3M melanoma 97.6% | MDA-MB-231 breast 83.3% | RXF 393 renal 96.6% | SF-268 CNS 107% | SF-295 CNS 89.3% | SF-539 CNS 96% | UACC-257 melanoma 94.1% | M14 melanoma 94.3% | HCT-15 colon 101% | SNB-75 CNS 97.1% | SNB-19 CNS 91.8% | U251 CNS 87% | PC-3 prostate 79.4% | SK-MEL-5 melanoma 87.3% | UACC-62 melanoma 77.4% | LOX IMVI melanoma 97.7% | SK-MEL-28 melanoma 101%

Cc1ccc(NS(=O)(=O)c2ccc3c(c2)C(=O)CC(c2ccc(C(=O)C(C)C)cc2)N3)cc1C (stereo not given)
inactive: DU-145 prostate 83.5% | K-562 leukemia 39.7% | MALME-3M melanoma 51.1% | MDA-MB-231 breast 78.5% | RXF 393 renal 75.3% | SF-268 CNS 68% | SF-295 CNS 37.7% | SF-539 CNS 71.5% | UACC-257 melanoma 43.1% | M14 melanoma 73% | HCT-15 colon 57% | SNB-75 CNS 55.7% | SNB-19 CNS 68.2% | U251 CNS 68% | PC-3 prostate 46% | UACC-62 melanoma 52.8% | LOX IMVI melanoma 55.6%
active: SK-MEL-5 melanoma -10.4%

COc1ccc(NC(=O)CSc2nc(C)c(C(C)=O)n2-c2ccc([N+](=O)[O-])cc2)cc1
inactive: DU-145 prostate 113% | K-562 leukemia 96.6% | MALME-3M melanoma 91.3% | MDA-MB-231 breast 80.3% | RXF 393 renal 84.9% | SF-268 CNS 108% | SF-295 CNS 89% | SF-539 CNS 102% | UACC-257 melanoma 98.4% | M14 melanoma 94.9% | HCT-15 colon 85.7% | SNB-75 CNS 90% | SNB-19 CNS 85.9% | U251 CNS 93.8% | PC-3 prostate 85.3% | SK-MEL-5 melanoma 91.5% | UACC-62 melanoma 73.1% | LOX IMVI melanoma 89.7%
